Data: article PMC5700166

Tests used:
Test in all cases: protein-binding microarray (PBM); PBM: ~300 nM protein, 6 mM HEPES pH 7.8, 80 mM KCl, 0.5 mM EDTA, 0.5 mM EGTA, 6% glycerol, 35 ng/ul poly-dIdC, 1% milk, 1 h, room temperature; Ap Aiptasia and Nv Nematostella (sea anemones) / Co Capsaspora / Aq Amphimedon (sponge) / Dm Drosophila / Hu human; RHD is the Rel homology domain; high values mean tight binding
Conditions in all cases: dsDNA, one strand shown
[1] = target: T1, GST-Ap-NF-kB RHD (Exaiptasia pallida (Aiptasia), UniProt A0A913YAJ5 2-422)
T1 sequence: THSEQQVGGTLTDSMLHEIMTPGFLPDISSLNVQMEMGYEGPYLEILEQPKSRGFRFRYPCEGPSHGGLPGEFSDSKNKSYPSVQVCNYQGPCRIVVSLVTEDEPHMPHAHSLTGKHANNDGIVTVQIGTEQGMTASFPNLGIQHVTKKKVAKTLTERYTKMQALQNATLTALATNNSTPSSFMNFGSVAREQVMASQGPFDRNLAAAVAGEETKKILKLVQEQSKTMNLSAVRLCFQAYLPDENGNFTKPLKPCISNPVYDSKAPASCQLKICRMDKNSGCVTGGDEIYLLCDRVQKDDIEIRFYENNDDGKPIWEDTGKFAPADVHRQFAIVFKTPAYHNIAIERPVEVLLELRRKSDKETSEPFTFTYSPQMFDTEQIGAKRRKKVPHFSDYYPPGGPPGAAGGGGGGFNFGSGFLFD

[2] = target: T2, GST-Nv-NF-kB (Cys allele) (Nematostella vectensis, UniProt E5G601 2-411)
T2 sequence: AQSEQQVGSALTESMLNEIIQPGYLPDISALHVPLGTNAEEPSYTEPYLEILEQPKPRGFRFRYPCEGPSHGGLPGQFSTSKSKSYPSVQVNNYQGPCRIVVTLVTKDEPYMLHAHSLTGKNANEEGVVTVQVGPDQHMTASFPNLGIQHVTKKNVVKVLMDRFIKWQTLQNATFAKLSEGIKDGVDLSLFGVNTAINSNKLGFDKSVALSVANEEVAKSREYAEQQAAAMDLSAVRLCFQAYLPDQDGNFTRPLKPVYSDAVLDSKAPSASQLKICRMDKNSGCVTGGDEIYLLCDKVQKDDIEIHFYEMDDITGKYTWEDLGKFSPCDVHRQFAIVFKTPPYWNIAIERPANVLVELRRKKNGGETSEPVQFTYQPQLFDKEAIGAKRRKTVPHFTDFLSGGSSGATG

[3] = target: T3, GST-Co-NF-kB (Capsaspora owczarzaki, UniProt F1ARL5 200-546)
T3 sequence: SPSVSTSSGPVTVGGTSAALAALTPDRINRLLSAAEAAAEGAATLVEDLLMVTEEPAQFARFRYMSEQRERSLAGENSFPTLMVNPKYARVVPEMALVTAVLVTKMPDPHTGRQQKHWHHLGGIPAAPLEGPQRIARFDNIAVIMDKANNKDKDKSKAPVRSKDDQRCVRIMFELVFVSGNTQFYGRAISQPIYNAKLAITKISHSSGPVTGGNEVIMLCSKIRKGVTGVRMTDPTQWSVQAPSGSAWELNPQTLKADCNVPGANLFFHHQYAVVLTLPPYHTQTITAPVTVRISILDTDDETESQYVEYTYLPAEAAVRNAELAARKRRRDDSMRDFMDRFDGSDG

[4] = target: T4, GST-Dm-Relish (Drosophila melanogaster, UniProt Q94527 99-473)
T4 sequence: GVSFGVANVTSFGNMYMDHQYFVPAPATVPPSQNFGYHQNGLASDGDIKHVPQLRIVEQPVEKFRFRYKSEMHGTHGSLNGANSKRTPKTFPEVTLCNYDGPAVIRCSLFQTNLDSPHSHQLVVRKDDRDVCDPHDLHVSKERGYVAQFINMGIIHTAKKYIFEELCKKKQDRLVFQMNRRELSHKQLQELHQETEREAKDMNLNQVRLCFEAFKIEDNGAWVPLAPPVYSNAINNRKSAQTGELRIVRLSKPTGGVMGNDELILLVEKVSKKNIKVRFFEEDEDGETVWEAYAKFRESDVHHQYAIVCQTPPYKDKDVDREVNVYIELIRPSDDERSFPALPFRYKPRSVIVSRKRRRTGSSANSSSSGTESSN

[5] = target: T5, GST-Aq-NF-kB (Amphimedon queenslandica, UniProt A9Y5G7 2-389)
T5 sequence: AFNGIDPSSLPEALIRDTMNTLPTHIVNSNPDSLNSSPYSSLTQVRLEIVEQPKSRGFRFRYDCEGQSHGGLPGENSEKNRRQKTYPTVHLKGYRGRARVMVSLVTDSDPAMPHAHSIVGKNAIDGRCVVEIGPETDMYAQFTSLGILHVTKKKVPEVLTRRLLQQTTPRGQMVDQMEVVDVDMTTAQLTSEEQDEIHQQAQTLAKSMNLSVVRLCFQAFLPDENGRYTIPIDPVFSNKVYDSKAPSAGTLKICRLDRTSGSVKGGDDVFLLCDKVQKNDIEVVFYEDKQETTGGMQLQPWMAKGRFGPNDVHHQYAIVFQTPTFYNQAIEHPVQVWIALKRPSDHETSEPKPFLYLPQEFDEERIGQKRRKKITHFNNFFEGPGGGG

| Sequence | binding signal [1] | binding signal [2] | binding signal [3] | binding signal [4] | binding signal [5] |
| --- | --- | --- | --- | --- | --- |
| CCGATTAACATCATAAGCGGGGATGATGTTAATCGGGTCTTGATTCGCTTGACGCTGCTG | 3.32 z-score | 3.81 z-score | 4.81 z-score | 2.26 z-score | 3.7 z-score |
| CCGATTAACATCAGGAAAATACCTGATGTTAATCGGGTCTTGATTCGCTTGACGCTGCTG | 1.22 z-score | 2.3 z-score |  | 4.66 z-score | 4.29 z-score |
| CCGATTAACATCAGGGACCTCCCTGATGTTAATCGGGTCTTGATTCGCTTGACGCTGCTG | 5.47 z-score | 4.78 z-score |  | 6.16 z-score | 7.04 z-score |
| CCGATTAACATCAGGGGGCGCACTGATGTTAATCGGGTCTTGATTCGCTTGACGCTGCTG | 3.71 z-score | 3.04 z-score | 2.37 z-score | 4.13 z-score | 4.79 z-score |
| CCGATTAACATCAAAAAAGACCCTGATGTTAATCGGGTCTTGATTCGCTTGACGCTGCTG | 2.93 z-score | 5.44 z-score |  | 6.91 z-score | 6.04 z-score |
| CCGATTAACATCAGGGAGCTACCTGATGTTAATCGGGTCTTGATTCGCTTGACGCTGCTG | 2.89 z-score | 1.88 z-score |  | 1.02 z-score | 3.21 z-score |
| CCGATTAACATCACGGGTTTTTCTGATGTTAATCGGGTCTTGATTCGCTTGACGCTGCTG | 3.7 z-score | 3.76 z-score |  | 5.07 z-score | 4.7 z-score |
| CCGATTAACATCAGGAAACACCCTGATGTTAATCGGGTCTTGATTCGCTTGACGCTGCTG | 3.05 z-score | 2.79 z-score | 1.1 z-score | 4.19 z-score | 6.01 z-score |
| CCGATTAACATCAAAATTCCACCTGATGTTAATCGGGTCTTGATTCGCTTGACGCTGCTG | 1.5 z-score | 2.45 z-score |  | 1.96 z-score | 2.25 z-score |
| CCGATTAACATCAGGGGAGTAAATGATGTTAATCGGGTCTTGATTCGCTTGACGCTGCTG | 3.1 z-score | 3 z-score | 4.51 z-score | 1.91 z-score | 3 z-score |
| CCGATTAACATCAGGGGACGCACTGATGTTAATCGGGTCTTGATTCGCTTGACGCTGCTG | 4.45 z-score | 4.2 z-score | 2.19 z-score | 5.79 z-score | 4.68 z-score |
| CCGATTAACATCAAGGTAATTCCTGATGTTAATCGGGTCTTGATTCGCTTGACGCTGCTG | 1.69 z-score | 2.09 z-score |  | 4.8 z-score | 3.37 z-score |
| CCGATTAACATCAGGTAATCCCATGATGTTAATCGGGTCTTGATTCGCTTGACGCTGCTG | 2.95 z-score | 1.6 z-score |  | 6.13 z-score | 3.49 z-score |
| CCGATTAACATCAGGGGGTCACCTGATGTTAATCGGGTCTTGATTCGCTTGACGCTGCTG | 3.61 z-score | 2.23 z-score | 1.96 z-score | 6.03 z-score | 4.39 z-score |
| CCGATTAACATCAGGACGTTCCCTGATGTTAATCGGGTCTTGATTCGCTTGACGCTGCTG | 2.27 z-score | 2.22 z-score | 1.01 z-score | 1.51 z-score | 5.14 z-score |
| CCGATTAACATCACGTGTTTCCCTGATGTTAATCGGGTCTTGATTCGCTTGACGCTGCTG | 2.62 z-score | 2.76 z-score | 3 z-score | 3.51 z-score | 3.35 z-score |
| CCGATTAACATCAGGAAATGCCCTGATGTTAATCGGGTCTTGATTCGCTTGACGCTGCTG | 1.98 z-score | 3.05 z-score |  | 1.68 z-score | 5.41 z-score |
| CCGATTAACATCAGGGCATTACCTGATGTTAATCGGGTCTTGATTCGCTTGACGCTGCTG | 1.29 z-score | 1.87 z-score |  | 3.33 z-score | 4.51 z-score |
| CCGATTAACATCAAAAAATACCATGATGTTAATCGGGTCTTGATTCGCTTGACGCTGCTG | 1.11 z-score | 1.58 z-score |  | 4.53 z-score | 2.23 z-score |
| CCGATTAACATCAGGAATAACCCTGATGTTAATCGGGTCTTGATTCGCTTGACGCTGCTG | 1.87 z-score | 2.62 z-score |  | 3.23 z-score | 5.81 z-score |
| CCGATTAACATCAGATATTTCCCTGATGTTAATCGGGTCTTGATTCGCTTGACGCTGCTG | 3.25 z-score | 5.95 z-score | 5.03 z-score | 2.31 z-score | 6.38 z-score |
| CCGATTAACATCAGGGGGGGTACTGATGTTAATCGGGTCTTGATTCGCTTGACGCTGCTG | 5.04 z-score | 3.45 z-score | 4.54 z-score | 5.04 z-score | 4.67 z-score |
| CCGATTAACATCAGGAATTACCATGATGTTAATCGGGTCTTGATTCGCTTGACGCTGCTG | 1.03 z-score | 1.38 z-score |  | 4.62 z-score | 3 z-score |
| CCGATTAACATCACATACTCCCCTGATGTTAATCGGGTCTTGATTCGCTTGACGCTGCTG | 4.4 z-score | 3.45 z-score | 3.69 z-score | 1.57 z-score | 3.42 z-score |
| CCGATTAACATCACGGAATTACCTGATGTTAATCGGGTCTTGATTCGCTTGACGCTGCTG | 1.02 z-score | 1.63 z-score |  | 3.44 z-score | 3.88 z-score |
| CCGATTAACATCAGAAGATTCCCTGATGTTAATCGGGTCTTGATTCGCTTGACGCTGCTG | 3.38 z-score | 4.85 z-score | 3.43 z-score | 3.48 z-score | 5.19 z-score |
| CCGATTAACATCAGGAAGACCCCTGATGTTAATCGGGTCTTGATTCGCTTGACGCTGCTG | 3.9 z-score | 3.08 z-score |  | 3.8 z-score | 5.31 z-score |
| CCGATTAACATCAAAACTTCCCATGATGTTAATCGGGTCTTGATTCGCTTGACGCTGCTG | 3.04 z-score | 3.7 z-score | 2.63 z-score | 4.52 z-score | 4.42 z-score |
